# Assay results taken from PMC5836133, “The intracellular immune receptor Rx1 regulates the DNA-binding activity of a Golden2-like transcription factor”.
# The full ranking holds about 16,000 sequences; the median of “e-score” is about -0.044, and the highest 2% start at about 0.38. This excerpt belongs to a sample that is enriched for the highest values.
# Molecular target: T1, GST-NbGlk1(82-244) (Nicotiana benthamiana)
# T1 chain: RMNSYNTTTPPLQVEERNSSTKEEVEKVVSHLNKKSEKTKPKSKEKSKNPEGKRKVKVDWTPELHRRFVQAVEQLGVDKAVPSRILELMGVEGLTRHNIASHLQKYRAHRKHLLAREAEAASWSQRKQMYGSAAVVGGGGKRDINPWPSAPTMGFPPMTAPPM
# Experiment: protein-binding microarray; NbGlk1 is a Golden2-like transcription factor of Nicotiana benthamiana; high values mean tight binding
# Conditions: protein: recombinant; tags: GST (pTH6838); dsDNA, one strand shown
row,Sequence,binding signal [E-score]
1,AGATATGA,0.318 ± 0.00331
2,ATATTGTG,0.235 ± 0.0938
3,AACGAATC,0.367 ± 0.0566
4,AATACGTG,0.216 ± 0.0545
5,ATCTGAAT,0.319 ± 0.0412
6,AGTCAGAT,0.208 ± 0.0487
7,AATTATCC,0.204 ± 0.00884
8,ATATTCCG,0.36 ± 0.00732
9,ATCCCGAT,0.294 ± 0.0618
10,AGTATCTA,0.305 ± 0.0244
11,ATTCCCAG,0.291 ± 0.0505
12,ATTCGCTG,0.298 ± 0.0414
13,ATTCTGTC,0.335 ± 0.0209
14,ATCGATTA,0.207 ± 0.0952
15,AATCTTTC,0.387 ± 0.0286
16,AAAATATT,0.3158 ± 0.000558
17,ATAGCGAT,0.247 ± 0.0104
18,ATCGCATG,0.29 ± 0.0714
19,ATAGAAAT,0.249 ± 0.0207
20,ATCAGATA,0.311 ± 0.0291
21,ATATATTA,0.229 ± 0.0313
22,AAATCAAC,0.349 ± 0.0103
23,AACAGATA,0.271 ± 0.00439
24,ATCATGAT,0.205 ± 0.00494
25,AGGCGGAT,0.206 ± 0.0564
26,AATTCTGC,0.204 ± 0.0116

row,Sequence,binding signal [E-score]
1,AAATCGAA,0.329 ± 0.0505
2,ATCTTTGG,0.304 ± 0.0128
3,CAGATCCG,0.266 ± 0.0152
4,ATCCCTTA,0.215 ± 0.0752
5,ATCTTGTG,0.318 ± 0.0738
6,ACAGTATA,0.203 ± 0.12
7,AAGATTGC,0.443 ± 0.0277
8,ATCCTGGA,0.296 ± 0.0334
9,AGCGAATC,0.4592 ± 0.00447
10,AAATATAA,0.208 ± 0.0739
11,ACATAGAT,0.223 ± 0.0149
12,ACGCTGAT,0.235 ± 0.108
13,ACAAATCG,0.297 ± 0.0369
14,ATATAAAT,0.276 ± 0.0236
15,ACCGTATC,0.274 ± 0.0523
16,AACAGATT,0.426 ± 0.00502
17,AGATATGG,0.373 ± 0.0298
18,AGATACTG,0.33 ± 0.00398
19,CAATATCA,0.299 ± 0.00874
20,ATCCTATA,0.326 ± 0.0829
21,ACAGATTC,0.429 ± 0.0275
22,AATATTTC,0.34 ± 0.0237
23,ATACAATC,0.274 ± 0.01
24,ATCCGCAA,0.325 ± 0.0306
25,AGCAATCA,0.321 ± 0.00992
26,AAGGATAT,0.387 ± 0.00749

row,Sequence,binding signal [E-score]
1,AAGTAAAA,0.21 ± 0.144
2,ATCGTGTA,0.262 ± 0.115
3,AATCTTCA,0.388 ± 0.01
4,ATTTTCCA,0.294 ± 0.00656
5,CAGAATCC,0.447 ± 0.0238
6,ATTACTTA,0.22 ± 0.00767
7,ATCCAGGA,0.328 ± 0.0422
8,ACAATATA,0.206 ± 0.0382
9,AATCGCAG,0.224 ± 0.0787
10,AGATCCAA,0.262 ± 0.127
11,AGGATTTG,0.383 ± 0.0174
12,AAAATATG,0.218 ± 0.038
13,ACACAATC,0.39 ± 0.0203
14,AGAATTTA,0.222 ± 0.00311
15,ACGATCTG,0.298 ± 0.0786
16,CAAATCGG,0.252 ± 0.00458
17,ATCCTGCA,0.261 ± 0.126
18,ATTTTTCA,0.253 ± 0.137
19,ATCCTCCA,0.285 ± 0.089
20,CAATCAGG,0.294 ± 0.0424
21,AATATACA,0.21 ± 0.00993
22,ATCTCGCC,0.314 ± 0.0254
23,AAATCAAG,0.318 ± 0.0251
24,ATCCGGGG,0.279 ± 0.0126
25,ATCTTAAA,0.272 ± 0.0208
26,ATTCCCAA,0.344 ± 0.0159

row,Sequence,binding signal [E-score]
1,AAAGATTC,0.401 ± 0.00855
2,ACCTAGAT,0.291 ± 0.0209
3,AATCACGG,0.256 ± 0.0042
4,CAGATTCC,0.473 ± 0.0158
5,AGTGATTC,0.282 ± 0.0766
6,ATTTCCCG,0.3088 ± 0.000826
7,AAGATCTC,0.406 ± 0.00477
8,AGGTAAAT,0.205 ± 0.0739
9,AGATTTCG,0.4861 ± 0.00274
10,AAATATGC,0.234 ± 0.0807
11,ACCGGATC,0.21 ± 0.0564
12,AATCAGCA,0.322 ± 0.0337
13,ATTGTGTG,0.203 ± 0.0438
14,AATCTCCC,0.387 ± 0.0218
15,ATATATCC,0.262 ± 0.0686
16,AAATCCAG,0.413 ± 0.0172
17,CAAATCCA,0.3792 ± 0.00132
18,ATTTTGGG,0.2605 ± 0.000343
19,ACGAGATA,0.2747 ± 0.00202
20,AGAATTCG,0.221 ± 0.0588
21,ATCCACAT,0.256 ± 0.0906
22,ATCACAGA,0.217 ± 0.141
23,ATAGATAT,0.394 ± 0.0151
24,AGATATTG,0.375 ± 0.0495
25,ACTGTGAT,0.208 ± 0.0601
26,AATCAGAT,0.341 ± 0.0502

row,Sequence,binding signal [E-score]
1,ATATCCGA,0.4021 ± 0.00123
2,AAATTTCA,0.229 ± 0.0474
3,AATCCTCC,0.375 ± 0.00794
4,CAATCCGC,0.305 ± 0.107
5,AGAATCAC,0.373 ± 0.0542
6,AGAATCCG,0.4779 ± 0.0039
7,AATCTCTG,0.3738 ± 0.00333
8,ATTCCAAC,0.2142 ± 0.000545
9,AATCCTGC,0.356 ± 0.0181
10,AGTGAAAT,0.208 ± 0.0317
11,ACACAATA,0.226 ± 0.0401
12,AAATCCCG,0.435 ± 0.00616
13,ATCGTCAA,0.231 ± 0.0882
14,ATTTTTTG,0.315 ± 0.021
15,ACAGAAAT,0.248 ± 0.0234
16,ATTTCTAC,0.285 ± 0.0555
17,AAAATCTA,0.4582 ± 0.0038
18,AGCAAATA,0.221 ± 0.0663
19,ATCTCCTG,0.3116 ± 0.00208
20,ACATATCG,0.226 ± 0.0607
21,ATATCGCG,0.415 ± 0.00817
22,ACAAAAAT,0.238 ± 0.045
23,ATATCGTG,0.348 ± 0.0162
24,AGAATTAC,0.23 ± 0.0195
25,ATCCTTGA,0.218 ± 0.0175
26,ATCTCATG,0.3181 ± 0.000641

row,Sequence,binding signal [E-score]
1,AATATAGA,0.271 ± 0.00595
2,ATTCTTCA,0.324 ± 0.0737
3,AGGAAATA,0.239 ± 0.0792
4,AGATACCT,0.216 ± 0.0648
5,ATAATCTA,0.334 ± 0.0306
6,ATCTTGAA,0.286 ± 0.0202
7,ATTTTCGG,0.237 ± 0.0617
8,AGGATTCG,0.352 ± 0.0252
9,ATATTACA,0.281 ± 0.0562
10,AACGCAAT,0.344 ± 0.0179
11,CAAGATTG,0.308 ± 0.0144
12,AGTAAAAT,0.292 ± 0.0131
13,ATATTGAT,0.248 ± 0.0795
14,AAGATCGC,0.398 ± 0.00727
15,CAAATCGA,0.28 ± 0.0483
16,ATAGCGTA,0.266 ± 0.0123
17,AAATCACC,0.333 ± 0.00843
18,AGAGAAAT,0.241 ± 0.00888
19,ATCCTTTG,0.201 ± 0.0717
20,AATATCAC,0.34 ± 0.00742
21,ATCCAAAC,0.241 ± 0.133
22,ATTTCGGG,0.27 ± 0.0618
23,AAATGGAT,0.235 ± 0.0673
24,ATCTATGA,0.247 ± 0.0113
25,ATTTCCTA,0.358 ± 0.0333
26,AAGATAAT,0.221 ± 0.0513

row,Sequence,binding signal [E-score]
1,AAAGATCG,0.278 ± 0.0495
2,CAGAATCA,0.373 ± 0.00814
3,CAGATATC,0.4684 ± 0.00421
4,AATTTCCT,0.255 ± 0.00447
5,AAGGAGAT,0.261 ± 0.0685
6,AAATTCTC,0.283 ± 0.0053
7,CACAGATA,0.28 ± 0.0657
8,ACATATCT,0.344 ± 0.0128
9,AATCTGCA,0.414 ± 0.00858
10,AAATCTAT,0.419 ± 0.0237
11,AATCACTG,0.269 ± 0.00608
12,AATTCTGT,0.223 ± 0.0117
13,AGATTCGA,0.389 ± 0.00837
14,ATGATATC,0.4224 ± 0.000678
15,AGGAGATC,0.382 ± 0.00924
16,AATCCGAG,0.384 ± 0.0199
17,ATATGCTA,0.224 ± 0.0529
18,ACCAAAGA,0.208 ± 0.134
19,AACGATTC,0.214 ± 0.0649
20,ATCTCGTA,0.376 ± 0.0288
21,ATTTCACG,0.242 ± 0.0818
22,ACCGATAT,0.364 ± 0.00959
